Shiga toxin inh = inhibitors of Shiga toxin in Vero cells | inhibition, % at 38.7 µM | Vero cells, Shiga toxin protein synthesis inhibition reporter | hit rate 9.2% among 290,000; in the data active = inhibition mostly above about 28%, no sharp cut-off; inactive = mostly below about 43%
CHX counter = counter-screen hit for Shiga toxin inhibitors, cycloheximide; AID 2314; max response, %; cell reporter, cycloheximide protein synthesis inhibition counterscreen; hit rate 12% among 300,000; in the data active = max response mostly above about 13%, no sharp cut-off; inactive = mostly below about 14%; note: read at 38.3 µM for the half of the compounds with a filed dose
LmPK inh = inhibitors of Leishmania mexicana pyruvate kinase | purified LmPK, Kinase-Glo ATP luminescence, 1 h | Potency, µM (top dose mostly 57.5 µM), actives largely listed as inhibitors | hit rate 0.37% among 290,000 | AID 1721
Target sequence (Q27686 whole entry, looked up): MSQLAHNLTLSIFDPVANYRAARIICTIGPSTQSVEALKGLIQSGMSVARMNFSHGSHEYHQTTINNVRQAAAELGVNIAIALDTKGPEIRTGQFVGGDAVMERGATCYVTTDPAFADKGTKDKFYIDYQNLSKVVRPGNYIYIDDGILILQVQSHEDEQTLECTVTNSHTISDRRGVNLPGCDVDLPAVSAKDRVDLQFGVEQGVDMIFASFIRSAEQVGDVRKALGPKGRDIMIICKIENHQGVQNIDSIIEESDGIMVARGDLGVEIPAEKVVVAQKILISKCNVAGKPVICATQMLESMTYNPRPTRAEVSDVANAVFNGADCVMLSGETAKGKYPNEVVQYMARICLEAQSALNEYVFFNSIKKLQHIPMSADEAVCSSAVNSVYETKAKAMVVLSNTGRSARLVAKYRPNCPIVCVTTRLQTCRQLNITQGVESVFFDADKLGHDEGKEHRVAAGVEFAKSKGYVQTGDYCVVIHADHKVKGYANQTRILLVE
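In 50 mM imidazole pH 7.2 with 7 mM MgCl2, LmPK (0.1 nM) turned over PEP (0.5 mM) and ADP (0.1 mM) for 1 h at room temperature. Luciferase read-out of ATP.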
Tb PYK inh = T. brucei pyruvate kinase inhibition | Potency, µM (highest dose often 76.8 µM), most hits filed as inhibitors | hit rate 0.12% among 410,000 | TbPYK enzyme, Kinase-Glo Plus ATP luminescence, 45 min | Q57TT1; note: nearly all actives have a fitted effect of over 50% in size
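Luminescence from Kinase-Glo Plus, added after a 45-minute room-temperature reaction, served as the end-point read-out. The enzyme and substrate were preincubated with compound before ADP (130 uM final) initiated turnover. Concentration-effect curves came from normalized qHTS data.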
Sm TGR inh = S. mansoni TGR enzyme inhibition; Q962Y6; purified TGR, DTNB reduction, TNB absorbance 405 nm; Potency, µM (highest dose often 114 µM), usual class: inhibitors; hit rate 3% among 360,000; note: nearly all actives have a fitted effect of over 60% in size
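TGR 20 nM + NADPH 100 uM (dispensed conc.), cpd preinc 15 min RT; start with NADPH (500 uM addition) then DTNB (15 mM addition). Kinetic TNB absorbance, 405 nm filter. Four-parameter Hill fit across titration.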
Giardia FBPA inh-1 = inhibitors of Giardia lamblia fructose-1,6-bisphosphate aldolase; purified Giardia FBPA; Potency, µM (highest dose often 59.6 µM), most hits filed as inhibitors; hit rate 0.71% among 290,000; AID 2451; note: nearly all actives have a fitted effect of over 55% in size
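40 nM FBPA preincubated 10 min at RT with compound (up to 57.5 uM final), then substrate plus GAPDH/TPI/NAD/arsenate coupling and diaphorase/resazurin added. Fluorescence read after 20 min at RT, 525/598 nm.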
Giardia growth = blocks growth of Giardia lamblia trophozoites; shares compounds with Giardia FBPA inh-1; Giardia lamblia trophozoite growth inhibition; Potency, µM (titrated, usually from 57.5 µM), hits mostly inhibitors; hit rate 5% among 1,500;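 note: trophozoites exposed to compound for 48 h at 37 °C; nearly all actives have a fitted effect of over 70% in size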
Mammalian tox = mammalian cytotoxicity of Giardia aldolase inhibitor hits; shares compounds with Giardia FBPA inh-1; Potency, µM (top dose mostly 57.5 µM), most hits filed as inhibitors; mammalian cell viability counter-screen, qHTS; hit rate 4% among 1,500;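 note: Chinese hamster ovary cells used as mammalian cytotoxicity surrogate; viability measured as cellular ATP by luminescence; compound exposure lasted 48 h before reading; nearly all actives have a fitted effect of over 60% in size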
Giardia FBPA inh-2 = confirmation of Giardia fructose-bisphosphate aldolase inhibitors | shares compounds with Giardia FBPA inh-1 | purified Giardia aldolase enzyme activity, qHTS | Potency, µM (highest dose often 57.5 µM), hits mostly inhibitors | hit rate 5% among 1,500; note: nearly all actives have a fitted effect of over 45% in size
Rabbit aldolase = selectivity test for Giardia aldolase inhibitors: rabbit aldolase | shares compounds with Giardia FBPA inh-1 | Rabbit muscle FBPA enzyme inhibition, selectivity counter-screen | Potency, µM (doses to about 57.5 µM), actives largely listed as inhibitors | hit rate 4% among 1,500 | AID 2794; note: nearly all actives have a fitted effect of over 60% in size
GAPDH counter = GAPDH inhibition flagged for Giardia aldolase hits. AID 2795. shares compounds with Giardia FBPA inh-1. Potency, µM (titrated, usually from 57.5 µM), hits mostly inhibitors. GAPDH coupling enzyme counterscreen, biochemical, qHTS. hit rate 6% among 1,500; note: nearly all actives have a fitted effect of over 55% in size
A number is an active result; – = inactive; ? = inconclusive; · = not tested or not shown; [ ] = dose if it differs, or a comment. The full list was thinned out, with hits kept by preference. Unless noted, calls come from the whole dose curve; as a rule, active = well fitted curve in the direction sought with a large enough effect; inconclusive = small, poorly fitted or top-dose-only effect, or another doubt; inactive = no such curve, though single readings can be large; an effect the other way counts as inactive or inconclusive.

SMILES | Shiga toxin inh | CHX counter | LmPK inh | Tb PYK inh | Sm TGR inh | Giardia FBPA inh-1 | Giardia growth | Mammalian tox | Giardia FBPA inh-2 | Rabbit aldolase | GAPDH counter
CCN(CC)c1ccc(N=Nc2ncn[nH]2)cc1 | 124 | 34 | – | – | – | 3.5µM | ? | 32µM | – | – | –
O=S(=O)(Nc1cc(Cl)cc(Cl)c1)N1CCOCC1 | – | – | – | – | – | – | · | · | · | · | ·
CO[C@H]1COC(=O)C/C=C\[C@H](C)[C@@H](OC)COC(=O)[C@@H](C)COC(=O)C/C=C\[C@@H]1C | · | · | · | · | · | –[12.9 µM] | · | · | · | · | ·
CC(C)(C)N(CC#CCC(O)(c1ccccc1)c1ccccc1)CCO | – | – | – | – | – | 19.9µM | – | – | – | – | –
COc1cc(CN2CCNC(=O)C2CC(=O)N(C)CCN2CCOCC2)cc(OC)c1 (stereo not drawn) | – | – | – | – | ? | – | · | · | · | · | ·
O=C(CCCn1c(=S)[nH]c2ccsc2c1=O)NCc1ccco1 | – | – | – | – | – | 15.8µM | – | – | – | – | –
C=CCn1c(COc2cccc3ccc(C)nc23)nnc1SCC(=O)O | – | – | – | – | – | 14.1µM | – | – | – | – | –
COc1cccc(CN2CCN(Cc3cc(OC)c(OC)cc3OC)CC2)c1 | – | – | – | – | – | 14µM | – | – | – | – | –
O=C(NC(=S)Nc1ccc2oc(=O)ccc2c1)c1cccc(Cl)c1 | – | – | – | – | – | 10µM | 20µM | – | – | – | –
S=c1[nH]nc(-c2ccccn2)n1/N=C/c1ccco1 | – | – | – | – | – | 20µM | –[10.4 µM] | – | – | – | –
Cc1cc(C)c(S(=O)(=O)/N=C2/C=C(Sc3ncn[nH]3)C(=O)c3ccccc32)cc1C | 48.3 | 32.6 | 7.94µM | 5.62µM | 0.316µM | 0.792µM | 14.1µM | 20µM | 6.31µM | 7.08µM | 5.01µM
COc1ccc2[nH]c3c(c2c1)CCN1C(=O)N([C@@H](C)C(=O)NCc2ccc(C)cc2)C(=O)[C@]31C | – | – | – | – | – | – | · | · | · | · | ·
Nn1c(C2COc3ccccc3O2)n[nH]c1=S (stereo not drawn) | – | – | – | – | – | 6.29µM | – | – | ? | ? | ?
CC(C(=O)NC1C(=O)N2C(C(=O)O)=C(CSc3nnnn3C)CSC12)n1cc(Cl)cn1 (stereo not drawn) | – | – | – | – | ? | 17.7µM | –[10.4 µM] | – | – | – | –
CCN1CCc2nc(N)sc2C1 | – | – | – | ? | – | 11µM | – | – | ? | ? | 28µM
FC(F)(F)c1ccc(-c2cccc3c2C2CC3CCN2C(=S)NCCc2ccccc2)cc1 (stereo not drawn) | · | · | · | – | · | · | · | · | · | · | ·
Cc1ccc(S(=O)(=O)c2nc(-c3ccccc3Br)oc2N(C)C)cc1 | · | · | · | – | · | · | · | · | · | · | ·
COc1ccccc1NC(=O)Cn1cc(S(=O)(=O)Cc2ccccc2)c2ccccc21 | · | · | · | –[15.4 µM] | – | · | · | · | · | · | ·
CCCCNC(=O)Oc1c(Br)cc2sc(=O)oc2c1Br | – | – | – | · | – | 15.8µM | – | – | – | – | –
Cc1cccc(C(=O)Nc2nnc(-c3cccnc3)o2)c1 | – | – | – | – | – | 16µM | ? | ? | – | – | –
CCOC(=O)c1cnc2ccccc2c1Nc1cccc(OC)c1 | · | · | · | – | – | · | · | · | · | · | ·
NC(=S)Nc1nc2ccccc2s1 | 64.1 | 38.5 | – | – | – | 5.61µM | – | ? | – | – | –
O=C(Nc1nnc(-c2ccncc2)o1)c1cccc(N2C(=O)CCC2=O)c1 | – | – | –[11.5 µM] | – | – | 20µM | –[10.4 µM] | – | – | – | –
S=c1[nH]nc(-c2ccc(Cl)cc2)n1-c1ccc(Cl)cc1 | – | – | ? | ? | – | ? | · | · | · | · | ·
CC(C)Oc1ccc(C(=O)N2CCN(c3nc4c(F)cc(F)cc4s3)CC2)cc1 | · | · | · | – | – | · | · | · | · | · | ·
SMILES | Shiga toxin inh | CHX counter | LmPK inh | Tb PYK inh | Sm TGR inh | Giardia FBPA inh-1 | Giardia growth | Mammalian tox | Giardia FBPA inh-2 | Rabbit aldolase | GAPDH counter
Cc1ccc(CNC(=O)c2cc3c(=O)n(C)c4ccccc4c3n2C)cc1 | – | – | – | – | – | – | · | · | · | · | ·
Cc1c(Cl)cccc1-n1nnc(-c2nc(-c3ccc4c(c3)OCO4)no2)c1C | · | · | · | – | – | · | · | · | · | · | ·
O=c1[nH][nH]c(=S)n1-c1ccccc1C(F)(F)F | – | – | – | · | ? | 17.7µM | ? | – | – | – | –
CN(C)c1ccc(N/C=C/C(=O)C(C)(C)C)cc1 | 148 | – | – | – | – | 14µM | ? | – | – | ? | –
COC(=O)c1cc(NC(=O)CC2C(=O)NCCN2C(=O)c2ccccc2)cc(C(=O)OC)c1 (stereo not drawn) | – | – | – | – | – | – | · | · | · | · | ·
C/C(=N/NC(=O)COc1cc(C)ccc1C(C)C)C(=O)O | – | – | – | – | – | ? | · | · | · | · | ·
C/C(=N/NC(=O)c1ccc(C(C)(C)C)cc1)c1ccccn1 | · | · | · | – | · | · | · | · | · | · | ·
O=c1cc(O)c2sc(Nc3ccc(F)c(Cl)c3)nc2[nH]1 | – | – | – | – | – | 1.99µM | –[10.4 µM] | – | ? | ? | ?
Cc1nc(N2CCCC2)c2c(C(=O)Nc3ccc(C)c(Cl)c3)c(C)oc2n1 | · | · | · | – | – | · | · | · | · | · | ·
O=C(N/N=C/c1ccncc1)c1nc2ccccc2c(=O)[nH]1 | – | 17.4 | – | – | – | 11.2µM | – | – | – | – | –
CCNC(=S)NS(=O)(=O)c1ccc(Cl)cc1 | – | – | – | – | – | 7.1µM | – | – | – | – | –
O=C(Cc1ccccc1)NS(=O)(=O)c1ccccc1 | · | · | · | – | · | · | · | · | · | · | ·
CCOc1cccc(-c2cc(=O)[nH][nH]2)c1 | – | – | – | – | – | – | · | · | · | · | ·
Cc1nnc(SCC2=C(C(=O)O)N3C(=O)C(NC(=O)C(C)n4nc(C(F)(F)F)cc4C)C3SC2)s1 (stereo not drawn) | – | – | – | – | 7.08µM | 6.29µM | – | – | – | – | –
CCOC(=O)N1CCN(C(=O)CCCn2c(=S)[nH]c3ccsc3c2=O)CC1 | – | – | – | – | – | 15.8µM | –[10.4 µM] | – | – | – | –

Screening data: PubChem, National Center for Advancing Translational Sciences (NCATS)
